The results in this text go back to PubChem BioAssay AID1508600 (Functional Genomics Laboratory (NCATS/FGL), 2020).

Hit rate of the full screen: of about 53,000 sequences, about 3,700 (7%) were called active. This is one part of a sample in which actives are shown more often than they occur. A number with no mark means an inactive call.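 The calls were made as follows: active = gene knockdowns whose robust z-score for IL-1 alpha signal is at least 2 or at most -2, so actives lie on both sides; inactive = the rest.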

This test is described as follows: Components of the Cytosolic LPS Sensing Pathway: Gene Identification via Genome-wide siRNA Screen.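 Also: robust z of the log signal after scaling to non-targeting control siRNA wells of the plate.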 The following applies: RAW264.7 macrophages, IL-1a HTRF, actives lie on both sides, screened at 100 nM (by protocol), cells primed 5 h with Pam3CSK4 first. An outline of the steps:
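Mouse macrophage line RAW264.7 is transfected with siRNA (100 nM final), grown 48h, primed with TLR ligand Pam3CSK4 5 h and given intracellular LipidA 24 h. IL-1a in supernatant is read by HTRF and viability by luminescence.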
A general note: TR-FRET usually uses a lanthanide donor and a delayed reading to cut background.
For GGUCAUUGUCAAAGUCAAGTT against Nutm1, the z-score is 2.4 (active).

Turning to GUUUUUGCUAUGGCUCGUATT against H3c1, the z-score was 0.92.

GGAACCUAUCCAAGAAGUATT against Ckap2: the z-score was 0.428.

Turning to GGAUUUCCCAUCAAAGACGTT against Serpinf2, the z-score was 0.155.

Take GGAUUGAGUCCUAUGAAGGTT against Stard3nl: the z-score is -1.09.

Regarding GGCGGUACCUCUUCUUCAUTT against Aipl1, the z-score was 2.32 (active).

CCAGUAGAAAGAAUCCAGATT against Gm128: the z-score was 0.0855.

For the sequence GAUCGAAGCCUAAGACCGCTT against Cypt3, the z-score is -0.578.

As to GGUCUCUGUUGCUUUGACUTT against Tgoln1, the z-score was 4.13 (active).

Take GGCCAUAAAAUGGUAGUAUTT against Trim36: the z-score was 0.0952.

As for GGGUAAAGGAGAUUGUGAUTT against Ppfibp2, the z-score is -0.103.

In the case of GGAUAAUUUUGGAAGCAGATT against Rheb, the z-score was -0.299.

Consider CAUUGGUAUUGCCAAGGCATT against Olfr1330, for which the z-score was 0.373.

As for GGCUUGAAGCCCUAGUACUTT against Prss30, the z-score was 2.46 (active).

For the sequence CCUCACAAAGCACAAUAUCTT against Sntg1, the z-score is -1.46.

“GGUAAUGAAGGAACUGGAUTT against S100a1”: the z-score is 0.0105.

Consider GGAGGAACCCUCAUUUUAGTT against Prxl2c, for which the z-score was -0.897.

In the case of CGCCAUGUUUAACAAAUUGTT against Limk2, the z-score is -2.22 (active).

On to GGCAGUUUUUGGACUGUCCTT against Olfr556, for which the z-score was -0.21.

With CCUGAUUGUCACUCCUUUUTT against Pde4b, the z-score was 0.753.

For CGUGAGCACAAAAAUAUUGTT against Fchsd2, the z-score was -0.251.

Regarding GGAACUAAAUCUUCCAUCCTT against Chit1, the z-score is -1.02.

For the sequence GCUGAUUAACCCUCAGUAUTT against Gpc6, the z-score was -0.531.

For the sequence GUUCCUGUUCCACUACUGCTT against Sts, the z-score is -2.32 (active).

GGCUGUGUCAUCACCAUCUTT against Acot7: the z-score was -1.31.

GCGAUAUCUCAACUUCCCGTT against Fchsd1: the z-score was 0.541.

Take GGAGAGUUACGACGUAUUCTT against Ckb: the z-score is 0.23.

Consider GGAGGAAUACGUAUACUUCTT against Dipk1c, for which the z-score was 2.16 (active).

Take GCUAUGUGUACAGCUGCUGTT against Vmn1r62: the z-score was 0.21.

Regarding GGUCAGCGAACCACGAUAATT against Olfr314, the z-score was -0.792.

With GCUGGUUACAUAAAGCUACTT against Slc25a51, the z-score was 0.0694.

Turning to GGUACUUUGGAAAGAAGAGTT against Yeats4, the z-score is -1.27.

GCACAUAGCAUCCACUCCATT against Gm4793: the z-score is -2.56 (active).

GGCAUGGAAGGCUAAACAGTT against Slc25a17: the z-score is -1.98.

Turning to GGGAUGGAAACCCUGGAUCTT against Col3a1, the z-score is 0.438.

For the sequence GCCUAAAAAGAGUGGGUCATT against Mllt1, the z-score is -2.73 (active).

For GGUCAUUCAAGAGAUACUATT against Dennd10, the z-score is -0.65.

GGAAAGACCUCUUGAUAGGTT against Tbkbp1: the z-score was 0.113.

For the sequence CCUAAAAGUGCCUUACUAATT against Ftdc2, the z-score was 0.679.

In the case of GCAUUUAGUGAGUUCAGUGTT against Kirrel3os, the z-score is 0.855.

For GCUGGUACAAGGUGUUUGATT against Pqbp1, the z-score was 0.825.

As to GGUGGAACAGUGGAAUUCGTT against Grhpr, the z-score is 2.41 (active).

Regarding GGGAUUUAAAAGGAAAUGUTT against Gbp7, the z-score is -1.05.

As for GCUGUAACCAACAUACCUCTT against Inka1, the z-score is -0.91.

Take GGACUUCACUUUUCUAUGATT against Tmem64: the z-score is 1.47.

Regarding GCUGGGUGAUAAACAAUGUTT against Rhbg, the z-score was 3.42 (active).

On to GCUUAAUCCUUAGUCAGCATT against F2rl2, for which the z-score was -0.591.

Turning to GGGCUUUCCCAGUUCCUAATT against Bmp6, the z-score was 2.04 (active).

In the case of GGCCAUCACACACAGAAACTT against Pla2g2f, the z-score was -0.505.

In the case of GGAUUCAGGAACACGGAGATT against D17H6S53E, the z-score is 2.29 (active).

For the sequence GGAUAUCAUCGUGUUUAUUTT against Vps45, the z-score was 0.612.

Take GCGCGCAGUGAACGAAAAATT against Mycn: the z-score is 1.14.

CGUCUCAACAGAGUUGGAGTT against Prmt2: the z-score was 1.94.

Consider GGCGAAAGUAAGACAAAGUTT against Ric8a, for which the z-score is 0.708.

Turning to GGGCAAAGGAAAUGGAAUCTT against Eif5, the z-score is 2.33 (active).

With CCAAAUUGCUUACAUGAUATT against Greb1, the z-score was 1.44.

Turning to GGCUCCAACAUAGAAAUGATT against Tpbpa, the z-score was 0.38.

For the sequence CCCAUCUGUUUGAGUGUAUTT against Ms4a1, the z-score is -0.305.

With GGACACAGGGUCUCUUACATT against Msrb2, the z-score is -1.25.

As to GGCAGAAUGGGAAAUGUAUTT against Htr7, the z-score was -0.841.

In the case of GGUGAAGAUUGAGAAGGAGTT against Aifm3, the z-score was -2.05 (active).

On to GCGGCUCUUACGAGGUUUATT against Upk3a, for which the z-score is 0.024.

Turning to GGAAGGUGUUCGUAGAGAATT against Mad2l1, the z-score is 0.0941.

As to CCACAACUAUGAGUCUAUUTT against Ech1, the z-score was 2.05 (active).

GGCCUUCACGUCUGGAAAUTT against Cnot10: the z-score is -0.163.

Consider GGUAUUUUUUUCUCAGCCATT against Dhdh, for which the z-score was -0.937.

For the sequence GCUCCCAUUAUCAUUCAAATT against D3Ertd751e, the z-score is 1.67.

As to AAACUAGGGUCGAUUUCACTT against Hmgn3, the z-score was 0.704.

Consider GCUGGAGAUCAUCCUUCAGTT against Rph3al, for which the z-score is 0.742.

Consider GGCCUUUGGUACAUGUAGUTT against Olfr692, for which the z-score was 0.557.

CGAAUACUUGAUGUCCAUGTT against Harbi1: the z-score was -2.16 (active).

Consider GGAUACCAUCCUAGGCCUGTT against Ephx3, for which the z-score is -0.603.

Take GCCAGAUCAUUGUAUCAAUTT against Tmx3: the z-score is 1.27.

“GCCAUGUGAUCGAAUCCAGTT against Clip2”: the z-score was -0.0773.

On to “GGAAGAGUUGGAGAAAAUUTT against Tex46”, for which the z-score was 2.

GGAGCUUUCUCAGAGGUGUTT against Camk1g: the z-score is -1.47.

As to CCUUGAGCAAAUCACACAUTT against Stk32b, the z-score was 3.94 (active).

With GGCAUUCCAGAGAAAGCGUTT against F3, the z-score is -1.33.

With GGGAUGAUUCAAUGGAUAATT against Tbx22, the z-score is 0.789.

As to CCGGAGGUUCCAACAAACUTT against Dlx1, the z-score is -0.591.

For GGCUGCUACUUCAGACAGCTT against Pou6f2, the z-score is -0.163.

Turning to GGAGCAGGUUACCAGAAAATT against E130114P18Rik, the z-score is 0.301.

As for GGCUCAUGGAAAACUCUAUTT against Hspa9, the z-score was 2.24 (active).

GGUUUUAUUAACUCUGUGATT against Olfr1013: the z-score was 0.453.

On to CCUGUGCUCUUAUUAUCAATT against Rpp14, for which the z-score was 0.693.

Turning to GGUCUUUGUACAUCAAUGUTT against Zfp677, the z-score was -0.241.

For GUUCUUCUCUGUUGGUGCUTT against Vmn1r24, the z-score was -2.12 (active).

As for GGCUGUGAAAAAACUAGAATT against Serpina1e, the z-score is -0.359.

Turning to GCUAUCACUUUUCAUUAGATT against G0s2, the z-score was -0.902.

Turning to CCUGUUAAUUGAUUACCUUTT against Pla2r1, the z-score is 1.03.

Take “GGACAAGAUUCUAAACUGCTT against Wdr37”: the z-score was 1.03.

As for CCGUGAUAACAACAUUUGUTT against Olfr750, the z-score is -0.833.

For GCGCAAGCCGUAUUCGAAGTT against Hoxc12, the z-score was 2.95 (active).

For the sequence CCUACAGAGUACAGAUUAUTT against Atp6v0d1, the z-score was -0.228.

As to GGAACAAAUGUUCGAAAUGTT against Eif4a2, the z-score is -0.0347.

For the sequence CCCAUCAGACUUUGACCGUTT against Lbh, the z-score was -1.45.

Regarding CCGCCCGCUCAACACUAAUTT against Zfp36l3, the z-score is -2.39 (active).

Regarding GGCCUACAUACUCCUGAAGTT against Ttc21a, the z-score is -1.28.

Consider GGAUUGUGGGUUUAUAUAATT against Olfr835, for which the z-score was 0.274.

On to GGAGAAGAGUUAUUGGAUATT against Dnajb4, for which the z-score is 0.901.

As to GGCGAUUAAACUAUACAUUTT against Rrm2, the z-score is 0.0358.

Take GGAGCUUAGACAAAAAGCCTT against Spty2d1: the z-score was -1.04.

GGUUAAGUUACUAACCCAGTT against 4931406C07Rik: the z-score is 1.01.

As to GGGAGAGUGGAUCAUCAAUTT against P2ry10, the z-score is -0.0942.

For GGAAUAUGACUUCAAGAUGTT against Lmnb2, the z-score was 4.28 (active).

Turning to CGAACAGAGUCUAAUCUCATT against Ptpn1, the z-score was 1.69.

In the case of GGUGAGUUAUAAAAGACCATT against Pex12, the z-score was -0.0509.

As to GCCACAGGCCAAGAUCAUUTT against Pafah1b2, the z-score is -0.614.
